A selection: hits, their analogues and other compounds. The true share with any hit is near 1.7%.
p97 ATPase inh: inhibitors of human p97 ATPase, primary screen, biochemical. Transitional endoplasmic reticulum ATPase (Homo sapiens), P55072. recombinant p97 ATPase, Kinase-Glo ATP luminescence, 3 h. inhibition, % at 8 µM. 220,000 compounds, 0.42% hits. AID 1481, 2009; in the data active means inhibition above about 15%;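 further: 0% = DMSO vehicle and 100% = wells lacking enzyme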
LYPLA2 inh: LYPLA2 inhibitors, primary screen, counter-screen for PME1 inhibitor project, biochemical, fluorescence polarization, FP-Rh probe ABPP; Acyl-protein thioesterase 2 (Homo sapiens), O95372; recombinant LYPLA2; inhibition, % at 5.9 µM; 320,000 compounds, 0.38% hits; AID 2177, 2009;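 active means inhibition above the screen-wide mean plus 3 SD, limit set per campaign, cut at about 26% in these data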;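 further: 0% = LYPLA2 with DMSO and 100% = wells lacking LYPLA2 enzyme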
LYPLA1 counter: LYPLA1 inhibitors, primary screen, counter-screen for PME1 inhibitor project, biochemical, fluorescence polarization, FP-Rh probe ABPP | Acyl-protein thioesterase 1 (Homo sapiens), O75608 | recombinant LYPLA1 | inhibition, % at 5.9 µM | 320,000 compounds, 0.16% hits | AID 2174, 2009;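 active means inhibition above the mean of all tested compounds plus 3 SD, set per campaign, cut at about 14% in these data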;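 further: inhibitors block serine hydrolase probe labeling of LYPLA1 so polarization falls; 0% = enzyme with DMSO and 100% = wells lacking LYPLA1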
PREPL inhibitor: PREPL enzyme inhibitors, primary screen, biochemical, fluorescence polarization; Prolyl endopeptidase-like (Homo sapiens), Q4J6C6; recombinant PREPL, fluorescence polarization activity-based probe; inhibition, % at 5.96 µM; 320,000 compounds, 0.68% hits; AID 2751, 2010; in the data active means inhibition above about 43%;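 further: 0% = enzyme with DMSO and 100% = wells lacking enzyme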
Target sequence (Q4J6C6 whole entry, looked up): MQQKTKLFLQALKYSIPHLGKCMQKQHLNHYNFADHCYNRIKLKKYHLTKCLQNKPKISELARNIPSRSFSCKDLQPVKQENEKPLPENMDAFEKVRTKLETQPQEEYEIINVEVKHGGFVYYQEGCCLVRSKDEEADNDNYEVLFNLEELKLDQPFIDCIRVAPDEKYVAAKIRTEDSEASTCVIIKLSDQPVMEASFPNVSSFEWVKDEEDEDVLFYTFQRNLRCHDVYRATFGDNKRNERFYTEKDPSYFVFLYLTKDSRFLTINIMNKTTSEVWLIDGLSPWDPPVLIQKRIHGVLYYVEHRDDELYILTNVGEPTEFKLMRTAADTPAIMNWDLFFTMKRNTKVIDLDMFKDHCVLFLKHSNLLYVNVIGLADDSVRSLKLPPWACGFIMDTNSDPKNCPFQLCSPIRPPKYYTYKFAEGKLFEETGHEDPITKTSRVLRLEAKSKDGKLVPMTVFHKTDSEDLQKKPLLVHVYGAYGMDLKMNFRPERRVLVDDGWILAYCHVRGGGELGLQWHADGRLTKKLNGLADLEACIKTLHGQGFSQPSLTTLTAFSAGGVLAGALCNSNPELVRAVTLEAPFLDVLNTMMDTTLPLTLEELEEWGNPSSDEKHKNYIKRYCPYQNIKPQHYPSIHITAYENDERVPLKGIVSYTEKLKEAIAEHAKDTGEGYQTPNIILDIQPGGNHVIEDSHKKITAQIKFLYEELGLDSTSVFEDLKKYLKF
Rin1 Abl inh: inhibitors of Rin1-Abl protein binding, primary screen, biochemical, TR-FRET. Tyrosine-protein kinase ABL1 (Homo sapiens) + Ras and Rab interactor 1 (Homo sapiens), …. inhibition, % at 7.35 µM. 360,000 compounds, 0.4% hits. AID 588664, 2011; in the data active means inhibition above about 5%, passing the limit was not always enough
Hck Nef HTS: inhibitors of Nef-activated human Hck kinase, primary screen, biochemical, Z-Lyte FRET, 384-well, Hck-YEEI; Tyrosine-protein kinase HCK (Homo sapiens), P08631; AID 463187, 2010; inhibition, % at 20 µM; 220,000 compounds, 0.68% hits; Recombinant Hck-YEEI plus Nef, Z-Lyte FRET kinase assay;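 active means Hck-Nef kinase inhibition above about 50%, limit read from the data; inactive means inhibition below that limit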;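 further: 0% = DMSO with Hck plus Nef and 100% = Hck alone without Nef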
Hck-Nef confirm: retest of Hck:Nef kinase inhibitor hits, confirmation, biochemical, Z-Lyte FRET, 384-well, p-Tyr peptide counterscreen | shares compounds with Hck Nef HTS | 1,300 compounds, 28% hits | Recombinant Hck-YEEI:Nef, Z-Lyte FRET kinase assay | calls only at 10 µM;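 active means average inhibition of at least 50%, with Z-scores no higher than 3 in both the phospho-tyrosine peptide and fluorescence counterscreens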
Numbers without * were called inactive.

Results for CCc1ccc(/C=C(/C#N)C(N)=S)s1 ?
p97 ATPase inh: -4; LYPLA2 inh: -3; LYPLA1 counter: 0; PREPL inhibitor: 9; Rin1 Abl inh: 0; Hck Nef HTS: 23

Results for CC(=O)OCCN1C(=O)c2ccc(-c3nc4ccccc4c(=O)o3)cc2C1=O ?
LYPLA2 inh: 6; LYPLA1 counter: 5; PREPL inhibitor: 11; Rin1 Abl inh: -4

Results for O=C(Nc1ccc(S(=O)(=O)Nc2nccs2)cc1)c1cc(-c2ccccn2)nc2ccccc12 ?
p97 ATPase inh: 5; LYPLA2 inh: -2; LYPLA1 counter: -2; PREPL inhibitor: 6; Rin1 Abl inh: -4; Hck Nef HTS: 51*; Hck-Nef confirm: inactive

How did O=C(Cc1cn(-c2ccccc2)nc1-c1ccccc1)N1CCCCC1 do in these assays?
LYPLA2 inh: 4; LYPLA1 counter: 2; PREPL inhibitor: 5; Rin1 Abl inh: 2

Results for Cc1c(-n2c(O)c(C3=c4ccccc4=NC3=O)sc2=S)c(=O)n(-c2ccccc2)n1C ?
p97 ATPase inh: 8; LYPLA2 inh: -3; LYPLA1 counter: 3; PREPL inhibitor: -1; Rin1 Abl inh: 2; Hck Nef HTS: 100*; Hck-Nef confirm: active

Results for Cc1ccc(C(=O)Nc2cccc(C(=O)N/N=C/c3ccc(F)cc3)c2)cc1 ?
LYPLA2 inh: -9; LYPLA1 counter: -3; PREPL inhibitor: -14; Rin1 Abl inh: -3

How did O=C(Nc1cccc(-c2nc3cccnc3s2)c1)c1ccc(Cl)nc1 do in these assays?
p97 ATPase inh: -1; LYPLA2 inh: -18; LYPLA1 counter: -27; PREPL inhibitor: -5; Rin1 Abl inh: -4; Hck Nef HTS: 87*; Hck-Nef confirm: inactive

What do the screens show for `CCCCCCc1cc2cc(C(=O)Nc3cccc(OC)c3)c(=O)oc2cc1O`?
p97 ATPase inh: -3; LYPLA2 inh: -9; LYPLA1 counter: -2; PREPL inhibitor: 4; Rin1 Abl inh: 2; Hck Nef HTS: 53*

How did CC(NC(=O)c1cc(S(=O)(=O)N2CCCC2)ccc1Cl)c1ccccn1 (stereo not given) do in these assays?
LYPLA2 inh: -4; LYPLA1 counter: -3; PREPL inhibitor: 9; Rin1 Abl inh: -2

What do the screens show for `CCC1C/C(=C/c2ccco2)C(=O)/C(=C/c2ccco2)C1` (stereo not given)?
p97 ATPase inh: 9; LYPLA2 inh: 4; LYPLA1 counter: 1; PREPL inhibitor: 3; Hck Nef HTS: 62*

What do the screens show for `CCCC(C)NC(=O)Cn1c(=O)c2c(ncn2CCC(C)C)n(Cc2ccccc2)c1=O` (stereo not given)?
LYPLA2 inh: -1; LYPLA1 counter: -2; PREPL inhibitor: -13; Rin1 Abl inh: 0

Results for CC1=CC(=O)O[C@@H]1[C@@]1(C)C[C@H]2OC(=O)C[C@H]3[C@@H](C)C(=O)C(O)=C1[C@@]23CO ?
LYPLA2 inh: 6; LYPLA1 counter: 8; PREPL inhibitor: -1; Rin1 Abl inh: 0

How did COc1ccccc1N1CCN(C(=O)CSc2nc(C)c(C)c(=O)[nH]2)CC1 do in these assays?
p97 ATPase inh: 2; LYPLA2 inh: 0; LYPLA1 counter: 3; PREPL inhibitor: 15; Rin1 Abl inh: 3; Hck Nef HTS: 66*; Hck-Nef confirm: inactive

Results for COc1ccc(CCN(C)C(=O)c2c(C)nn(-c3ccccc3)c2C)cc1OC ?
LYPLA2 inh: 0; LYPLA1 counter: -5; PREPL inhibitor: 0; Rin1 Abl inh: -3

Results for CCc1c(C)nc(SCC(=O)N2CCN(c3ccccc3OC)CC2)[nH]c1=O ?
p97 ATPase inh: 5; LYPLA2 inh: 4; LYPLA1 counter: 0; PREPL inhibitor: 14; Rin1 Abl inh: -5; Hck Nef HTS: 25

Results for CCOc1ccc(S(=O)(=O)N2CCCCC2)cc1NC(=O)c1c(CC)noc1C ?
LYPLA2 inh: -1; LYPLA1 counter: 2; PREPL inhibitor: -2; Rin1 Abl inh: 2

What do the screens show for `Cc1csc(SCC(=O)N(C)C2CCS(=O)(=O)C2)n1` (stereo not given)?
Rin1 Abl inh: 2

Results for COC(=O)c1ccc(OC(=O)CCN2C(=O)C3CCCCC3C2=O)cc1 (stereo not given) ?
p97 ATPase inh: -1; LYPLA2 inh: 2; LYPLA1 counter: -5; PREPL inhibitor: 44*; Rin1 Abl inh: -3; Hck Nef HTS: 0

How did O=C(O)c1ccc(N/N=C/c2ccc(OC(=O)c3cccc(Cl)c3)cc2)cc1 do in these assays?
p97 ATPase inh: -1; LYPLA2 inh: 41*; LYPLA1 counter: -3; PREPL inhibitor: 8; Rin1 Abl inh: -1; Hck Nef HTS: 56*; Hck-Nef confirm: active

Results for CCc1nnc(SCC(=O)Nc2ccc(NC(C)=O)cc2)n1-n1cccc1 ?
LYPLA2 inh: 8; LYPLA1 counter: 4; PREPL inhibitor: 21; Rin1 Abl inh: 3

How did CCOC(=O)c1c(C)[nH]c(C(=O)OCC(=O)N2CCc3ccccc32)c1C do in these assays?
p97 ATPase inh: 4; LYPLA2 inh: -5; LYPLA1 counter: -3; PREPL inhibitor: 2; Rin1 Abl inh: 0; Hck Nef HTS: 92*; Hck-Nef confirm: inactive

Results for O=C(O)c1ccc(CSc2nc3ccccc3[nH]2)cc1 ?
LYPLA2 inh: 1; LYPLA1 counter: -1; PREPL inhibitor: 4; Rin1 Abl inh: 2

What do the screens show for `O=C(Nc1ccc(-c2nc3ccccc3[nH]2)cc1)c1c(F)c(F)c(F)c(F)c1F`?
p97 ATPase inh: 1; LYPLA2 inh: -10; LYPLA1 counter: -1; PREPL inhibitor: 1; Rin1 Abl inh: 3; Hck Nef HTS: 112*; Hck-Nef confirm: inactive

Results for NS(=O)(=O)c1ccc(CNS(=O)(=O)c2cc(C(=O)O)ccc2Cl)cc1 ?
p97 ATPase inh: 7; LYPLA2 inh: 5; LYPLA1 counter: -2; PREPL inhibitor: 0; Rin1 Abl inh: -2; Hck Nef HTS: 63*; Hck-Nef confirm: inactive

Results for COc1cccc(Nc2nc3ccccc3nc2NS(=O)(=O)c2cccs2)c1 ?
p97 ATPase inh: 2; LYPLA2 inh: -1; LYPLA1 counter: 2; PREPL inhibitor: 5; Rin1 Abl inh: 0; Hck Nef HTS: 2
